Inconclusive results are not listed. Active and inactive are the calls of the source. Unless noted, calls follow the shape of the dose curve; as a rule, active = well fitted curve in the direction sought with a large enough effect in the repeat runs; inconclusive = weak or mixed curves; inactive = no such curve, though single readings can be large; an effect the other way counts as inactive or inconclusive.
Columns and labels:
[1] = qHTS assay to identify small molecule HDAC inhibitors (AID 1259364);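 also: wild-type HCT-116 cells with endogenous class I/II HDAC activity; top concentration of the series differs between compounds; nearly all actives have a fitted effect of over 45% in size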
Method in brief: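 Quantitative high-throughput format: overnight-seeded HCT-116 cells got compounds for 2 hr at 37C; HDAC-Glo I/II reagent added, 30 min RT, luminescence measured.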

[2] = qHTS assay to identify small molecule HDAC inhibitors - cell viability counter screen (AID 1259365); also: series mostly up to about 92 µM; nearly all actives have a fitted effect of over 50% in size
Method in brief: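 To flag cytotoxic hits, 1,500 wild-type HCT-116 cells per well, plated the day before, receive test compounds for 2hr at 37 C before CellTiter-Glo reagent and a luminescence read.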

[3] = qHTS assay to identify small molecule agonists of the sonic hedgehog signaling (Shh) pathway - cell viability counter screen (AID 1259366); also: nearly all actives have a fitted effect of over 50% in size
Method in brief: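 Fluorescence from CellTiter-Fluor reports live cells in this counter screen. NIH/3T3-derived Gli1-Luc reporter cells receive test compounds for 24hr at 37C; reagent goes in at 23hr.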

[4] = qHTS assay to identify small molecule antagonists of the sonic hedgehog signaling (Shh) pathway - cell viability counter screen (AID 1259367); also: nearly all actives have a fitted effect of over 55% in size
Method in brief: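 CellTiter-Fluor signal in conditioned medium-stimulated 3T3 Gli1-Luc cells, 23 hr compound exposure, 37C.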

[5] = qHTS assay to identify small molecule agonists of the sonic hedgehog signaling (Shh) pathway (AID 1259368; calls by dose curve;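 also: NIH/3T3-derived 3T3Gli1-Luc cells carrying a stable Gli1-driven firefly luciferase reporter; series mostly up to about 92 µM; nearly all actives have a fitted effect of over 15% in size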)
Method in brief: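 Quantitative high-throughput format using a Gli1-driven firefly luciferase reporter line derived from NIH/3T3 cells. After a 24 hr compound treatment at 37 C and 5% CO2, luminescence reported Gli1 response element activity.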

[6] = target: Estrogen receptor beta (Homo sapiens) (UniProt Q92731); assay: qHTS assay to identify small molecule agonists of the estrogen receptor beta (ER-beta) signaling pathway (AID 1259377; active = well fitted activation curve with a large enough effect in the signal ratio in the repeat runs, not every such curve was filed as active; the % refers to the signal ratio)
Method in brief: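 Screening used GripTite ER-beta-UAS-bla cells held in 2% charcoal-stripped FBS medium. After overnight (16 hr) compound incubation at 37C, beta-lactamase activity was detected with a FRET substrate by fluorescence.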

[7] = target: Estrogen receptor beta (Homo sapiens) (UniProt Q92731); assay: qHTS assay to identify small molecule antagonists of the estrogen receptor beta (ER-beta) signaling pathway (AID 1259378; active = well fitted inhibition curve with a large enough effect in the signal ratio in the repeat runs, not every such curve was filed as active; the % refers to the signal ratio)
Method in brief: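 Antagonist mode: compounds added to beta-lactamase reporter HEK293T ER-beta-UAS cells stimulated with E2 (1nM final), 16 hr at 37C. LiveBLAzer B/G FRET substrate, 2 hours room temperature, fluorescence read-out.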

[8] = qHTS assay to identify small molecule agonists of the estrogen receptor beta (ER-beta) signaling pathway - cell viability counter screen (AID 1259380); also: nearly all actives have a fitted effect of over 30% in size
Method in brief: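 Steps: plate ER-beta-UAS-bla HEK293T cells, rest 6 hr; add compounds in DMSO; incubate 16 hr at 37C, 5% CO2; add FRET substrate 2 hr; add CellTiter-Glo, wait 30 min at room temperature; read luminescence.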

[9] = qHTS assay to identify small molecule antagonists of the estrogen receptor beta (ER-beta) signaling pathway - cell viability counter screen (AID 1259382);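 also: HEK293T cells carrying ER-beta-UAS-bla reporter stimulated with estradiol; series mostly up to about 92 µM; nearly all actives have a fitted effect of over 55% in size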
Method in brief: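 Viability is scored by CellTiter-Glo luminescence (30 min, room temperature) in ER-beta-UAS-bla HEK293T wells already read for reporter fluorescence. Compound exposure lasts 16 hr at 37C alongside 1nM 17-beta-estradiol in charcoal-stripped serum medium.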

[10] = target: Estrogen receptor (Homo sapiens) (UniProt P03372); assay: qHTS assay to identify small molecule agonists of the estrogen receptor alpha (ER-alpha) signaling pathway in the presence of an antagonist (AID 1259383; calls by dose curve; also: top concentration of the series differs between compounds; nearly all actives have a fitted effect of over 15% in size)
Method in brief: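 Readout was ERE-driven luciferase luminescence in VM7Luc4E2 cells, which express full-length ER-alpha endogenously. Compounds were tested at 15 concentrations for 22hr alongside 10.0nM ICI-182,780 (final concentration).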

[11] = target: Thyrotropin receptor (Homo sapiens) (UniProt P16473); assay: qHTS assay to identify small molecule antagonists of the thyroid stimulating hormone receptor (TSHR) signaling pathway (AID 1259385; calls by dose curve; also: nearly all actives have a fitted effect of over 20% in size)
Method in brief: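 Antagonist mode: compound-treated TSHR-expressing HEK293 cells were stimulated with 1.5 ng/mL TSH (final) in presence of Ro20-1724 for 30 min at RT. HTRF cAMP detection after 1 h; each compound tested at 15 concentrations, triplicate.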

[12] = qHTS assay to identify small molecule agonists of the estrogen receptor alpha (ER-alpha) signaling pathway in the presence of an antagonist - cell viability counter screen (AID 1259386);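 also: series mostly up to about 92 µM; cells exposed to compounds for 22 h at 37 °C before the viability read; nearly all actives have a fitted effect of over 30% in size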
Method in brief: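 In this counter screen, compound effects on VM7Luc4E2 viability were tested in the presence of the antagonist ICI-182,780 at 10.0nM final. Compounds were dosed at 15 concentrations, exposure lasted 22hr, and the CellTiter-Fluor signal was read.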

[13] = target: Progesterone receptor (Homo sapiens) (UniProt P06401); assay: qHTS assay to identify small molecule agonists of the progesterone receptor (PR) signaling pathway (AID 1346784; calls by dose curve; also: nearly all actives have a fitted effect of over 30% in size)
Method in brief: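 Seed PR-UAS-bla HEK 293T cells (2% charcoal-stripped FBS), incubate 6 hr at 37C; add compounds in DMSO, 16 hr at 37C; add LiveBLAzer B/G substrate, 2 hr RT; read fluorescence intensity.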

[14] = target: Progesterone receptor (Homo sapiens) (UniProt P06401); assay: qHTS assay to identify small molecule antagonists of the progesterone receptor (PR) signaling pathway (AID 1346795; active = well fitted inhibition curve with a large enough effect in the signal ratio in the repeat runs, not every such curve was filed as active; the % refers to the signal ratio)
Method in brief: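 Screening used a GripTite HEK293T line with PR-responsive UAS-beta-lactamase. Cells were challenged with compound in the presence of 1 nM R5020 final for 16 hr at 37C; B/G FRET substrate, 2 hr room temperature, fluorescence.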

[15] = qHTS assay to identify small molecule agonists of the progesterone receptor (PR) signaling pathway - cell viability counter screen (AID 1346799; calls by dose curve; also: nearly all actives have a fitted effect of over 45% in size)
Method in brief: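 Using the same plates as the PR reporter screen, HEK293T PR-UAS-bla cells received compounds for 16 hr at 37C and were then lysed with CellTiter-Glo; luminescence was read 30 min later at room temperature.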

[16] = qHTS assay to identify small molecule agonists or antagonists of the thyroid stimulating hormone receptor (TSHR) signaling pathway - wild type cell line counter screen (AID 1259384; calls by dose curve)
Method in brief: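 Counter screen in untransfected Hek293: compounds (15-point titration, triplicate) plus phosphodiesterase inhibitor Ro20-1724 added after 18 h plating; 30 min RT. Intracellular cAMP via competitive d2/cryptate immunoassay, 1 h incubation.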

[17] = qHTS assay to identify small molecule antagonists of the progesterone receptor (PR) signaling pathway - cell viability counter screen (AID 1346798); also: series mostly up to about 92 µM; nearly all actives have a fitted effect of over 50% in size
Method in brief: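 Measures cytotoxicity in parallel with the PR antagonist reporter read: HEK293T PR-UAS-bla cells get compound and R5020 for 16 hr, and remaining viable cells are quantified by CellTiter-Glo luminescence.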

[18] = qHTS assay to identify small molecule antagonists of the TGF-beta/Smad signaling pathway - cell viability counter screen (AID 1346824); also: nearly all actives have a fitted effect of over 50% in size
Method in brief: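 Cytotoxicity counter-screen run in the same wells as the beta-lactamase Smad reporter read: CellTiter-Glo luminescence after 30 min at room temperature. HEK 293T SBE-bla cells had 5 hr compound exposure at 37 C with TGF-beta1 (0.25 ng/mL stock).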

[19] = qHTS assay to identify small molecule antagonists of the sonic hedgehog signaling (Shh) pathway (AID 1259369; calls by dose curve; also: nearly all actives have a fitted effect of over 45% in size)
Method in brief: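 Stable Gli1-Luc reporter NIH/3T3 clone; quantitative HTS in stimulated mode with conditioned medium. Luminescence measured after 24hr compound treatment at 37 C.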

[20] = qHTS assay to identify small molecule agonists of the androgen receptor (AR) signaling pathway in the presence of an antagonist - cell viability counter screen (AID 1259379);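 also: MDA-kb2 human breast cancer cells carrying an MMTV luciferase reporter; series mostly up to about 92 µM; nearly all actives have a fitted effect of over 25% in size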
Method in brief: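 Nilutamide-containing (3.0uM final) MDA-kb2 cultures, 3,000 cells/well, were treated with compounds across 15 concentrations. After 16 hr at 37C with no CO2, cell viability was determined by CellTiter-Fluor fluorescence in the luciferase assay wells.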
% is scaled to controls: 0 for no effect and ±100 for the full control effect.

Progesterone receptor (Homo sapiens), sequence (P06401 whole entry, looked up): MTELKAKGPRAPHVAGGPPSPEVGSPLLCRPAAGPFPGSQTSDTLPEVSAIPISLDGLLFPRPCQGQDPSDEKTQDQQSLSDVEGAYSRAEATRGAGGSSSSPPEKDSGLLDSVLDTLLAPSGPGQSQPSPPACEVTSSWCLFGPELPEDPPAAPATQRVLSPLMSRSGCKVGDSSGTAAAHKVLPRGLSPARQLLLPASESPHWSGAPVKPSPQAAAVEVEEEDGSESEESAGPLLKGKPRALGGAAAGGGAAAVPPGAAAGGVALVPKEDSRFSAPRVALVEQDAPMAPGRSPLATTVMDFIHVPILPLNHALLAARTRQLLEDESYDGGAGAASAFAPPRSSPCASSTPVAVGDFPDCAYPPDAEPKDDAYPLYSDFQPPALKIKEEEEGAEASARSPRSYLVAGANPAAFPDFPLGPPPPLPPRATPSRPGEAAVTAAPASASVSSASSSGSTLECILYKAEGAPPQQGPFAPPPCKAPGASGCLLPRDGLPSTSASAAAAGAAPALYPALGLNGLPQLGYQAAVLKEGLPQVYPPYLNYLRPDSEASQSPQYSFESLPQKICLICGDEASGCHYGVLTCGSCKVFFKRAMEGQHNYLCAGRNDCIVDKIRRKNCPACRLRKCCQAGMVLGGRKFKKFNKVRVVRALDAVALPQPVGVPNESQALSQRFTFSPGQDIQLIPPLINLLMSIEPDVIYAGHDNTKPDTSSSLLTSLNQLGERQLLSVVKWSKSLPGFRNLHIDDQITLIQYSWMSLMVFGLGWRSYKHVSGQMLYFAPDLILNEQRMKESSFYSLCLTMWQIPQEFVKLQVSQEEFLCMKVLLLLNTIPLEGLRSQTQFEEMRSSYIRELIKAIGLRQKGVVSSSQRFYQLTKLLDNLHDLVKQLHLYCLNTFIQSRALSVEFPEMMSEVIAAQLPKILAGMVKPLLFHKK
Estrogen receptor (Homo sapiens), sequence (P03372 whole entry, looked up): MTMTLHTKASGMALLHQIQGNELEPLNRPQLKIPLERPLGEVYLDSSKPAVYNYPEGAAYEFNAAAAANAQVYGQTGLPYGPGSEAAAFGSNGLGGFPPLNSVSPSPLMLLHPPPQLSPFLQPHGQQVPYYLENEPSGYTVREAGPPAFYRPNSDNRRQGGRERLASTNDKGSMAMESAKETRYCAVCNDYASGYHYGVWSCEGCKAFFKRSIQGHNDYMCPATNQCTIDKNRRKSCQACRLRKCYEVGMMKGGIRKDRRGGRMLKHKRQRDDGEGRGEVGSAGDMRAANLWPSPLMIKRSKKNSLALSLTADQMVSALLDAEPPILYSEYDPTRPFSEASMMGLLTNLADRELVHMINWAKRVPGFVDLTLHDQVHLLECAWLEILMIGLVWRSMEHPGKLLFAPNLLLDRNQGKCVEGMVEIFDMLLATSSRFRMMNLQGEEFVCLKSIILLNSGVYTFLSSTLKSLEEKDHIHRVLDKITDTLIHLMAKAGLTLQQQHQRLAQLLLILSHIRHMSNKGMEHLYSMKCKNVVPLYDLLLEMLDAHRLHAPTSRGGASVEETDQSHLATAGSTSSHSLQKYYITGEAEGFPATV
Thyrotropin receptor (Homo sapiens), sequence (P16473 whole entry, looked up): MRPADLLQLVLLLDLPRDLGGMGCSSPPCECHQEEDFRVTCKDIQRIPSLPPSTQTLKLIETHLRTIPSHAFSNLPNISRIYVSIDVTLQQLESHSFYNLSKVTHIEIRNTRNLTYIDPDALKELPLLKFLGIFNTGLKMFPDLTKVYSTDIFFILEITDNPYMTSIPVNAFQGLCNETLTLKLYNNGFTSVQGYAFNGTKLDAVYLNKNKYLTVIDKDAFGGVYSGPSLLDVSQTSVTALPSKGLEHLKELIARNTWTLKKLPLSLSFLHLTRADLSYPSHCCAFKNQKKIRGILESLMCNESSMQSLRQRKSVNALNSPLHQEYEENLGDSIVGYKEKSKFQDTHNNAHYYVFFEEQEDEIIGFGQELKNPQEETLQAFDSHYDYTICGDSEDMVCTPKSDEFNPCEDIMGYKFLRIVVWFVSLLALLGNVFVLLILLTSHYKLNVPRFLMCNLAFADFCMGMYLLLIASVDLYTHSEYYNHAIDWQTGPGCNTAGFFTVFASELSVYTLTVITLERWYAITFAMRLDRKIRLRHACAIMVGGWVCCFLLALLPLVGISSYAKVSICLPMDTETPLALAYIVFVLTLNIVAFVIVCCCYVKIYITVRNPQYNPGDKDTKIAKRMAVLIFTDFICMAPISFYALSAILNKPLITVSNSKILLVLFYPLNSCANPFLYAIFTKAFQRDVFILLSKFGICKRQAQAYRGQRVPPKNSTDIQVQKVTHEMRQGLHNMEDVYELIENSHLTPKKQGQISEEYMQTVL
Estrogen receptor beta (Homo sapiens), sequence (Q92731 whole entry, looked up): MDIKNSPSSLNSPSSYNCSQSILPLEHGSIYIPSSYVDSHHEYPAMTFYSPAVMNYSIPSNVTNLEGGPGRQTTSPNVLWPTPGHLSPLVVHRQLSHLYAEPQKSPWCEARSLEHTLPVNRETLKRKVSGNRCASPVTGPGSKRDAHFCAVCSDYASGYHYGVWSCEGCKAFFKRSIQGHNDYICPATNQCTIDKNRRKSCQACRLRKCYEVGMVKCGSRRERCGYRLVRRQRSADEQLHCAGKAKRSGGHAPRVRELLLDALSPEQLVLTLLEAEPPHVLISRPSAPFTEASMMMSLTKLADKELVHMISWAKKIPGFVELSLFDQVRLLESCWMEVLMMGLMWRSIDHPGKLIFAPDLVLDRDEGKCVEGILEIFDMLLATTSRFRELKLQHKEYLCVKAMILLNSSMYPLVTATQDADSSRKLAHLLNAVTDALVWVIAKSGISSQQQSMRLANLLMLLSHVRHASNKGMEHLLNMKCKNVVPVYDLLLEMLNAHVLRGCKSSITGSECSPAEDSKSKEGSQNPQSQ

CC(C)C(=O)c1ccccc1
inactive: Potency [1] | outcome [2] | Potency [3] | Potency [4] | outcome [5] | Potency [6] | outcome [7] | outcome [8] | outcome [9] | outcome [10] | outcome [11] | Potency [12] | Potency [13] | Potency [14] | Potency [15]

Cc1ccccc1N1CCN(CCc2nnc3n2CCCC3)CC1
inactive: Potency [1] | outcome [2] | Potency [3] | Potency [4] | outcome [5] | Potency [6] | outcome [7] | outcome [8] | outcome [16] | outcome [11] | Potency [12] | Potency [13] | Potency [14] | Potency [17] | outcome [18]

CCOC(=O)OCC/C(SC(=O)OCC)=C(\C)N(C=O)Cc1cnc(C)nc1N
inactive: Potency [1] | outcome [2] | Potency [3] | Potency [4] | Potency [19] | Potency [6] | outcome [7] | Potency [20] | outcome [8] | outcome [9] | outcome [16] | outcome [11] | Potency [12] | Potency [13] | Potency [14] | Potency [15]

CCCOCCOCCOCCO
inactive: Potency [1] | outcome [2] | Potency [3] | Potency [4] | Potency [19] | Potency [6] | outcome [7] | Potency [20] | outcome [8] | outcome [9] | outcome [10] | Potency [12] | Potency [13] | outcome [18]

CC(=O)N1CCN(c2ccc(O)cc2)CC1
inactive: Potency [1] | outcome [2] | Potency [3] | Potency [4] | Potency [19] | Potency [6] | outcome [7] | Potency [20] | outcome [8] | outcome [10] | outcome [16] | outcome [11] | Potency [12] | Potency [13] | Potency [14] | Potency [17] | Potency [15] | outcome [18]

CC(C)SCc1ccco1
inactive: Potency [1] | outcome [2] | Potency [3] | Potency [4] | Potency [19] | Potency [6] | outcome [7] | Potency [20] | outcome [8] | outcome [9] | outcome [10] | Potency [12] | Potency [13] | Potency [14] | Potency [17] | Potency [15] | outcome [18]

BrC/C=C/CBr
inactive: activity change, negative = inhibition [1] -0.207% [at 19 µM] | activity change, negative = cytotoxicity [2] 2.41% [at 19 µM] | viability change, negative = cytotoxic [3] 0.645% [at 19 µM] | viability change, negative = cytotoxic [4] -1.72% [at 19 µM] | activity change [5] -1.5% [at 18.9 µM] | activation [6] 0.425% [at 19 µM] | activity, negative = inhibition [7] 8.47% [at 19 µM] | activity change, negative = cytotoxicity [20] 0.671% [at 19 µM] | activity change, negative = cytotoxicity [8] 4.89% [at 19 µM] | cAMP activity change [16] -5.59% [at 18.9 µM] | activity change, negative = inhibition [11] -1.56% [at 19 µM] | activity change, negative = cytotoxicity [12] 2.04% [at 19 µM] | activation [13] 1.6% [at 19 µM] | activity change, negative = inhibition [14] -3.92% [at 18.9 µM] | activity change, negative = cytotoxicity [17] 20.7% [at 18.9 µM] | activity change, negative = cytotoxicity [15] 0% [at 19 µM] | viability change, negative = cytotoxic [18] 0.16% [at 15.8 µM]

CN(C)CCCNCCC#N
inactive: Potency [1] | outcome [2] | Potency [3] | Potency [4] | outcome [5] | Potency [6] | outcome [7] | Potency [20] | outcome [8] | outcome [9] | Potency [12] | Potency [13] | Potency [14] | Potency [17] | Potency [15]

O=C1NC2NC(=O)NC2N1 (stereo not given)
inactive: Potency [1] | outcome [2] | Potency [3] | Potency [4] | outcome [5] | Potency [6] | outcome [7] | Potency [20] | outcome [8] | outcome [16] | outcome [11] | Potency [12] | Potency [13] | Potency [14] | Potency [17] | Potency [15] | outcome [18]

CCCCCC1CCCC(=O)O1 (stereo not given)
inactive: Potency [1] | outcome [2] | Potency [3] | Potency [4] | outcome [5] | Potency [6] | outcome [7] | Potency [20] | outcome [8] | outcome [9] | outcome [11] | Potency [12] | Potency [17] | outcome [18]

C[N+](C)(C)CC(O)CCl (stereo not given)
inactive: Potency [1] | outcome [2] | Potency [3] | Potency [4] | outcome [5] | outcome [8] | outcome [10] | outcome [16] | outcome [11] | Potency [12] | Potency [13] | Potency [14] | Potency [17] | Potency [15] | outcome [18]

COc1ccc(NS(=O)(=O)c2ccc(N)cc2)nn1
inactive: Potency [1] | outcome [2] | Potency [3] | Potency [4] | outcome [5] | Potency [20] | outcome [8] | outcome [9] | outcome [10] | outcome [16] | outcome [11] | Potency [12] | Potency [13] | Potency [14] | Potency [17] | Potency [15] | outcome [18]

CCC(C)N (stereo not given)
inactive: Potency [1] | outcome [2] | Potency [3] | Potency [4] | outcome [5] | Potency [6] | outcome [7] | Potency [20] | outcome [8] | outcome [10] | Potency [12] | Potency [14] | Potency [17] | outcome [18]

Cc1nc([N+](=O)[O-])cn1-c1ccc([N+](=O)[O-])cc1
inactive: Potency [1] | outcome [2] | Potency [3] | Potency [4] | outcome [5] | Potency [20] | outcome [8] | outcome [9] | outcome [10] | outcome [16] | outcome [11] | Potency [12] | Potency [13] | Potency [14] | Potency [17] | Potency [15] | outcome [18]

C=C(C)C(=O)OC1CC(C)CC(C)(C)C1 (stereo not given)
inactive: Potency [1] | outcome [2] | Potency [3] | Potency [4] | outcome [5] | Potency [6] | outcome [7] | Potency [20] | outcome [8] | outcome [9] | outcome [16] | Potency [12] | Potency [13] | Potency [14] | Potency [17] | Potency [15] | outcome [18]

CCOc1ccc(NC(=O)OC(C)C)cc1OCC
inactive: Potency [1] | outcome [2] | Potency [3] | Potency [4] | outcome [5] | Potency [6] | outcome [7] | Potency [20] | outcome [9] | Potency [12] | Potency [14] | outcome [18]

From PubChem BioAssay (Tox21)
